Our source for the activity, Potency and activity change, negative = inhibition values is PubChem BioAssay (NCATS).

Active and inactive are the calls of the source. Calls come from the whole dose curve.

Holding throughout (assay): Confirmatory Screen for Target Class Profiling of Small Molecule Inhibitors of Methyltransferases (AID 1745852); for activity change, negative = inhibition: % is set by controls: 0 for no effect and ±100 for the full control effect
The target of assay [1] is Catechol O-methyltransferase (Homo sapiens) (UniProt P21964). As to conditions: MTase-Glo luminescence, SAH detection, recombinant enzyme; measured here: COMT max response; stronger effect = lower value.
Assay [2] deals with Guanidinoacetate N-methyltransferase (Homo sapiens) (UniProt Q14353). As to conditions: MTase-Glo luminescence, SAH detection, recombinant enzyme; activity change, negative = inhibition: at 57.3 µM (top of the series) unless noted; series mostly up to 57.3 µM.
Assay [3] deals with Nicotinamide N-methyltransferase (Homo sapiens) (UniProt P40261). As to conditions: MTase-Glo luminescence, SAH detection, recombinant enzyme; measured here: NNMT max response; stronger effect = lower value.
The target of assay [4] is Phenylethanolamine N-methyltransferase (Homo sapiens) (UniProt P11086). As to conditions: MTase-Glo luminescence, SAH detection, recombinant enzyme; measured here: PNMT max response; stronger effect = lower value.
Potency is the fitted concentration of half-maximal effect.

Sequence of Catechol O-methyltransferase (Homo sapiens) (P21964 whole entry, looked up): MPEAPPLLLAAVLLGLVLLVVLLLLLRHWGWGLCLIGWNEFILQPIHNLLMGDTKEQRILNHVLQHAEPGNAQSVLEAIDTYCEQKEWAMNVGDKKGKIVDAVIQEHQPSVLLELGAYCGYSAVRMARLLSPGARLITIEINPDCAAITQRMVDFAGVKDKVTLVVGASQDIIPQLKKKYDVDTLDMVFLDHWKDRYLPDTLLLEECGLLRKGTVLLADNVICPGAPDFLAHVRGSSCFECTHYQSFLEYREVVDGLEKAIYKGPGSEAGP
Sequence of Nicotinamide N-methyltransferase (Homo sapiens) (P40261 whole entry, looked up): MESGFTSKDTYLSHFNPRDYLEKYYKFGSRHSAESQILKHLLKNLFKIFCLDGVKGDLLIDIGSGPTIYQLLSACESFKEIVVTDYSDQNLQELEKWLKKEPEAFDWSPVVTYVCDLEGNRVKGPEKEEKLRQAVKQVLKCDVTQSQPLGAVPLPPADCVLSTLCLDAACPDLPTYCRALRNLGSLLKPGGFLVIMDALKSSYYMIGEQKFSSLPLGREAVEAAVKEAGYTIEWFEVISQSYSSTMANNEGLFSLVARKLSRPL
Sequence of Phenylethanolamine N-methyltransferase (Homo sapiens) (P11086 whole entry, looked up): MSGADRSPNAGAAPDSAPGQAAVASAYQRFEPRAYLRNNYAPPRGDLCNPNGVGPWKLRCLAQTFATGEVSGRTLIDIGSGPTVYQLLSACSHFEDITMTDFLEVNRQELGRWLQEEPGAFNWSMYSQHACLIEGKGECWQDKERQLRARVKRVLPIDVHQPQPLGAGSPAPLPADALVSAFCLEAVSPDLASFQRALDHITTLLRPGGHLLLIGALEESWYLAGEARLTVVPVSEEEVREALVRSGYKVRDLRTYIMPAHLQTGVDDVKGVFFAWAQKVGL

Consider `O=C(NCc1ccc2c(c1)OCO2)c1sc(=S)n2c1[nH]c(=O)c1ccc(Cl)cc12`, for which the activity in assay [1] was -88.3%; in assay [3], -87.4%; in assay [4] it was -92.6%. Besides, in assay [2], the Potency is 24.1 µM (active).
`CCN(CC)c1cc(CCC(=O)N2CCN(c3cccc(OC)c3)CC2)ccn1`: the activity is -2.67% in assay [1], 1.73% in assay [3] and -3.99% in assay [4]. Also, the activity change, negative = inhibition in assay [2] is 5.52%.
`COc1ccc(CCN2C(=O)c3ccc(-c4ccco4)n3CC2(C)C(=O)NC2CCCC2)cc1OC` (stereo not drawn): the figures for the activity in assay [1], in assay [3] and in assay [4] were -9.3%, -65.9% and -5.82%, respectively. Besides, the activity change, negative = inhibition in assay [2] is -6.46%.
The corresponding values for `CC1CCN(CCCNC(=O)C2CCc3sc(C(=O)N4CCCC4)cc3C2)CC1` (stereo not drawn) are 4.14%, -0.224%, 4.65% and 6.27%.
On to `COc1ccc(OC)c(CN2CCNc3cc(-c4ccnc(C)c4)ncc3C2)c1`, for which the activity in assay [1] was 6.21%; in assay [3], -5.07%; in assay [4], 4.8%. In addition, the activity change, negative = inhibition in assay [2] came out at 6.12% [at 85.7 µM].
The corresponding values for `O=C(Nc1ccc2c(N3CCCC3)ncnc2c1)c1cc(F)ccc1Cl` are -8.67%, -15.4%, -17.8% and -7.52%.
Take `CC1CCN(CCCNC(=O)CCc2nnc3n(Cc4ccccc4)c(=O)c4ccccc4n23)CC1`: the activity in assay [1] is 0.801%; in assay [3] it was -2.83%; in assay [4], 2.06%. Besides, the activity change, negative = inhibition in assay [2] was 0%.
On to `c1ccc(CN2CCNc3cnc(Nc4ccc(N5CCOCC5)cc4)cc3C2)cc1`, for which the activity in assay [1] is -14.6%; in assay [3], -15%; in assay [4] it was -10.3%. In addition, the activity change, negative = inhibition in assay [2] is -9.27% [at 85.7 µM].
Consider `CCOC(=O)c1cccc(Nc2cc(C)nc3ccc(C)cc23)c1`, for which the results for the activity in assay [1], in assay [3] and in assay [4] were -4.58%, -21.8% and -4.31%, respectively. Also, the activity change, negative = inhibition in assay [2] amounted to 0%.
In the case of `COc1ccc(-c2nnn3c2nc(N2CCOCC2)c2ccccc23)cc1`, the activity in assay [1] is -38.9%; in assay [3] it was -27.8%; in assay [4] it was -35.3%. Besides, in assay [2], the Potency is 19.2 µM (active).
As to `CCCC1c2cccn2CCN1C(=O)Nc1ccccc1Br` (stereo not drawn), the activity is -6.73% in assay [1], -13.8% in assay [3] and -7.98% in assay [4]. The activity change, negative = inhibition in assay [2] is -3.12%.
For `O=C(NCc1ccc2c(c1)OCO2)c1sc(=S)n2c1[nH]c(=O)c1ccccc12`, the activity in assay [1] is -46.4%; in assay [3], -20.7%; in assay [4], -48.8%. Further, the Potency in assay [2] was 27.1 µM (active).
As for `Cc1cccc(N2CCN(C(=O)CCc3nnc4n(CCC(C)C)c(=O)c5ccccc5n34)CC2)c1C`, the activity is -0.369% in assay [1], -48.8% in assay [3] and -4.73% in assay [4]. In assay [2], the activity change, negative = inhibition is 0%.
Consider `Cc1ccc(NS(=O)(=O)c2ccc3[nH]c(=O)[nH]c3c2)cc1F`, for which the activity in assay [1] is -8.47%; in assay [3], -16.3%; in assay [4], -45.9%. For the same compound, in assay [2], the activity change, negative = inhibition was -6.18%.
As for `CC(C)c1nccn1CCCNc1nc(-c2ccncc2)nc2c1cnn2C`, the figures for the activity in assay [1], in assay [3] and in assay [4] were -28.8%, -20.9% and -44.2%, respectively. Further, the activity change, negative = inhibition in assay [2] was -15.2%.
As to `CC(=O)Nc1cc(-c2cc(C(=O)NCc3cccnc3)c3c(c2)N(C)CCO3)ccn1`, the activity in assay [1] was -17.6%; in assay [3], -4.98%; in assay [4], -28.5%. For the same compound, the activity change, negative = inhibition in assay [2] is -8.39% [at 85.7 µM].
The corresponding values for `Cc1cc(NS(=O)(=O)c2ccc3[nH]c(=O)[nH]c3c2)ccc1Br` are 1.24%, -14.5%, -63.7% and 0.289%.
As for `COc1cc2c(cc1O)NC(=O)CC2c1cn[nH]c1-c1cc(C)ccc1C` (stereo not drawn), the activity in assay [1] was -13.7%; in assay [3] it was -6.25%; in assay [4] it was -21.7%. In addition, the activity change, negative = inhibition in assay [2] came out at 2.11%.
In the same order, the values of `Cc1cc(-c2nc3ccncc3[nH]2)c(C)[nH]1` are -4.56%, -25.8%, -11.2% and 3.2% [at 114 µM].
Regarding `CC(CNC(=O)CCc1nnc2n(Cc3ccc(F)cc3)c(=O)c3ccccc3n12)c1ccccc1` (stereo not drawn), the activity in assay [1] was -6.68%; in assay [3], -44.2%; in assay [4], -0.739%. Moreover, in assay [2], the activity change, negative = inhibition is -2.31%.
`Cn1c(=O)c2ccnn2c2ccc(C(=O)NCC3CCN(Cc4ccccc4F)CC3)cc21`: the figures for the activity in assay [1], in assay [3] and in assay [4] were 3.91%, -38.8% and 2.1%, respectively. In addition, the activity change, negative = inhibition in assay [2] was 6.11%.
As for `Cc1cc(C)c(NS(=O)(=O)c2ccc3c(c2)n(C)c(=O)n3C)c(C)c1`, the values for the activity in assay [1], in assay [3] and in assay [4] were 0.505%, -39.4% and 0.178%, respectively. Further, the activity change, negative = inhibition in assay [2] stood at 0%.
As for `Cn1c(=O)n(C)c2cc(S(=O)(=O)Nc3ccc(-c4nnc(-c5ccccc5)o4)c(Cl)c3)ccc21`, the activity is -28.6% in assay [1], -40.4% in assay [3] and -17.1% in assay [4]. For the same compound, the activity change, negative = inhibition in assay [2] is -7.85%.
In the same order, the values of `COc1cccc(CN2C(=O)c3nc4ccccc4n3CC2(C)C(=O)NC2CCC(C)CC2)c1` (stereo not drawn) are -5%, -42.5%, -8.56% and 0.902%.
On to `COc1ccc(CCN2C(=O)c3cc4occc4n3CC2(C)C(=O)NC2CCCCCC2)cc1OC` (stereo not drawn), for which the activity is -3.67% in assay [1], -64.2% in assay [3] and -5.31% in assay [4]. Further, the activity change, negative = inhibition in assay [2] was -1.83%.
The corresponding values for `CC1CC(C)CN(S(=O)(=O)c2ccc3c(c2)oc(=O)n3CC(=O)Nc2cccc(F)c2)C1` (stereo not drawn) are 1.38%, -0.567%, -52.9% and 0%.
With `O=C(CCc1nnc2n(Cc3ccc(F)cc3)c(=O)c3ccccc3n12)N1CCC(N2CCCCC2)CC1`, the activity in assay [1] was 3.84%; in assay [3], -4.81%; in assay [4] it was 0%. Moreover, in assay [2], the activity change, negative = inhibition came to 0%.
